Inconclusive results are not listed. Calls of active or inactive are those of the source. Rule for the calls, unless noted: active = hit-call score of the fitted dose curve at least 0.9, where 1 is the maximum; inactive = score below 0.9.
Columns and labels:
[1] = read-out: Monocyte Chemoattractant Protein-1 (MCP1), CCL2 (gene 6347); assay: BSK_LPS_MCP1: BioMAP Diversity Plus: LPS Assay for Monocyte Chemoattractant Protein-1 (MCP1) Biomarker Activity (AID 2283081); conditions: primary human HUVEC with PBMC; actives raise or lower the signal;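 for AC50: secreted MCP-1 protein quantified by ELISA in culture supernatant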
Procedure, shortened: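 Secreted MCP-1 read by ELISA at 24 h post-dosing in an LPS-activated co-culture of endothelial cells with peripheral blood mononuclear cells. Fits run in both directions, DMSO as baseline; parallel SRB staining tracks overt cytotoxicity.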

[2] = BSK_LPS_PGE2: BioMAP Diversity Plus: LPS Assay for Prostaglandin E2 (PGE2) Biomarker Activity (AID 2283082); conditions: primary human HUVEC with PBMC; actives raise or lower the signal;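 for AC50: secreted prostaglandin E2 measured by ELISA in LPS-stimulated co-culture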
Procedure, shortened: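 Compounds were added to the LPS co-culture of endothelium and PBMC, and PGE2 was measured by ELISA after 24 h. Responses in either direction were fitted with DMSO as baseline.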

[3] = read-out: Tissue Factor, F3 (gene 2152); assay: BSK_LPS_TissueFactor: BioMAP Diversity Plus: LPS Assay for Tissue Factor Biomarker Activity (AID 2283084); conditions: primary human HUVEC with PBMC; actives raise or lower the signal
Procedure, shortened: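 Compound was added to an endothelial cell/PBMC co-culture, and after 24 h tissue factor (CD142) was read by ELISA. Gain or loss of signal was fitted against a DMSO baseline, and parallel SRB staining (560 nm) tracked overt cytotoxicity.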

[4] = read-out: Tumor necrosis factor (Homo sapiens) (UniProt P01375); assay: BSK_LPS_TNFa: BioMAP Diversity Plus: LPS Assay for Tumour Necrosis Factor alpha (TNFa) Biomarker Activity (AID 2283085); conditions: primary human HUVEC with PBMC; actives raise or lower the signal;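 for AC50: TNFa protein level quantified by ELISA in the co-culture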
Procedure, shortened: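 Cells (umbilical vein endothelium plus peripheral blood mononuclear cells) were dosed with chemical, incubated 24 h, then TNFa was quantified by ELISA; values derive from bidirectional fitting with DMSO as baseline.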

[5] = read-out: Vascular cell adhesion molecule 1 (VCAM1), VCAM1 (gene 7412); assay: BSK_LPS_VCAM1: BioMAP Diversity Plus: LPS Assay for Vascular cell adhesion molecule 1 (VCAM1) Biomarker Activity (AID 2283086); conditions: primary human HUVEC with PBMC; actives raise or lower the signal
Procedure, shortened: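 Cells are dosed in an LPS-stimulated endothelial/mononuclear co-culture and, after 24 h, VCAM-1 is quantified by ELISA. Activity in either direction is fitted relative to the DMSO negative control.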

CD38, CD38 (gene 952) = assay: BSK_SAg_CD38: BioMAP Diversity Plus: SAg Assay for CD38 Biomarker Activity (AID 2283087); conditions: primary human HUVEC with PBMC; actives raise or lower the signal
Procedure, shortened: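 CD38 quantified by ELISA (fluorescence) in a superantigen-activated endothelial cell–PBMC co-culture at 24 h post-dose. Activity fitted in both directions relative to DMSO; parallel SRB and Alamar Blue cytotoxicity read-outs.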

CD40, CD40 (gene 958) = assay: BSK_SAg_CD40: BioMAP Diversity Plus: SAg Assay for CD40 Biomarker Activity (AID 2283088); conditions: primary human HUVEC with PBMC; actives raise or lower the signal
Procedure, shortened: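 CD40 is measured by fluorescence ELISA in an endothelial/PBMC primary human co-culture at 24 h post-dose. Fitting is bidirectional, DMSO baseline. Parallel SRB staining (560 nm) flags cytotoxicity.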

[6] = read-out: Monocyte Chemoattractant Protein-1 (MCP1), CCL2 (gene 6347); assay: BSK_SAg_MCP1: BioMAP Diversity Plus: SAg Assay for Monocyte Chemoattractant Protein-1 (MCP1) Biomarker Activity (AID 2283090); conditions: primary human HUVEC with PBMC; actives raise or lower the signal
Procedure, shortened: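 Values derive from bidirectional fitting of ELISA-measured MCP1 against DMSO controls. Readings were taken 24 h after dosing human vascular endothelial cells co-cultured with peripheral blood mononuclear cells under superantigen stimulation.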

[7] = read-out: E-selectin (Homo sapiens) (UniProt P16581); assay: BSK_SAg_Eselectin: BioMAP Diversity Plus: SAg Assay for Eselectin Biomarker Activity (AID 2283091); conditions: primary human HUVEC with PBMC; actives raise or lower the signal
Procedure, shortened: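 Cell-surface E-selectin is read by ELISA at 24 h in the SAg co-culture of HUVEC and PBMC. Curves are fitted in both directions relative to DMSO. Parallel SRB total-protein staining tracks overt toxicity.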

[8] = read-out: Monokine induced gamma interferon (MIG), CXCL9 (gene 4283); assay: BSK_SAg_MIG: BioMAP Diversity Plus: SAg Assay for Monokine induced gamma interferon (MIG) Biomarker Activity (AID 2283092); conditions: primary human HUVEC with PBMC; actives raise or lower the signal
Procedure, shortened: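 Values reflect bidirectional fitting of ELISA-measured MIG against DMSO vehicle, taken 24 h after dosing of a co-culture of human umbilical vein endothelial cells and peripheral blood mononuclear cells.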

[9] = BSK_SAg_PBMCCytotoxicity: PBMC Cytotoxicity Assessment in the BioMAP Diversity Plus: SAg Assay (AID 2283093); conditions: primary human HUVEC with PBMC;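 note: fitted both ways against DMSO so a hit may be loss or gain of signal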;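 for AC50: PBMC superantigen activated with SEB plus TSST-1 one hour after compound addition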
Procedure, shortened: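 PBMC viability by Alamar Blue reduction, fluorescence read at 546/580 nm after 6 h dye exposure. Cells were dosed 1 h before SEB plus TSST-1 activation (20 ng/mL final each), then held 90 h; endothelial/PBMC human co-culture.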

[10] = read-out: Interleukin-8 (IL8), CXCL8 (gene 3576); assay: BSK_SAg_IL8: BioMAP Diversity Plus: SAg Assay for Interleukin-8 (IL8) Biomarker Activity (AID 2283094); conditions: primary human HUVEC with PBMC; actives raise or lower the signal
Procedure, shortened: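 Chemicals were dosed onto a human endothelial–PBMC co-culture, and IL-8 was quantified by ELISA after 24 h. Both increases and decreases were fitted relative to DMSO.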

[11] = BSK_SAg_Proliferation: Cell Proliferation Assessment in the BioMAP Diversity Plus: SAg Assay (AID 2283095); conditions: primary human HUVEC with PBMC;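 note: relative cell number as total protein by SRB absorbance in sub-confluent culture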
Procedure, shortened: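 Absorbance of sulforhodamine B at 560 nm reports total protein in a human vascular endothelial/PBMC co-culture after 96 h chemical exposure. Gain or loss of signal is fitted in both directions against DMSO.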

[12] = BSK_SAg_SRB: Viability Assessment in the BioMAP Diversity Plus: SAg Assay (AID 2283096); conditions: primary human HUVEC with PBMC;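 note: cells read one day after compound addition; hits may be either gain or loss of signal compared with DMSO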
Procedure, shortened: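 Compounds were added to a human vascular co-culture of umbilical vein endothelium and PBMC. After 24 h, parallel cultures were fixed with 10% TCA, stained with 0.1% sulforhodamine B and read at 560 nm. Gain or loss of signal was fitted relative to DMSO.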

[13] = molecular target: human CYP2A6, CYP2A6 (gene 1548) (UniProt P11509); assay: NVS_ADME_hCYP2A6: NovaScreen (NVS) CYP450-related Enzyme Activity (ADME) Assay for human CYP2A6 (AID 2283099; active = hit-call score of the fitted dose curve at least 0.9, where 1 is the maximum)
Procedure, shortened: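 Compounds screened at 10 uM (duplicate) and, if active, titrated to a 20 uM top concentration against insect-cell-expressed CYP2A6. Loss of fluorescent product signal after 0.5 h, relative to acetonitrile baseline, indicates inhibition.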

[14] = molecular target: human CYP2B6, CYP2B6 (gene 1555) (UniProt P20813); assay: NVS_ADME_hCYP2B6: NovaScreen (NVS) CYP450-related Enzyme Activity (ADME) Assay for human CYP2B6 (AID 2283101; active = hit-call score of the fitted dose curve at least 0.9, where 1 is the maximum)
Procedure, shortened: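 Compounds were first screened in duplicate at 10 uM against recombinant enzyme, with the fluorescent product measured after 1 hour. Active compounds were retested over a concentration series. Loss of fluorescence versus acetonitrile control was scored as reduced enzyme activity.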

[15] = read-out: Macrophage colony-stimulating factor (MCSF), CSF1 (gene 1435); assay: BSK_LPS_MCSF: BioMAP Diversity Plus: LPS Assay for Macrophage colony-stimulating factor (MCSF) Biomarker Activity (AID 2283083); conditions: primary human HUVEC with PBMC; actives raise or lower the signal
Procedure, shortened: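 Bidirectional fitting against DMSO was applied to M-CSF levels read by ELISA at 24 h post-dose. The system pairs human umbilical vein endothelium with peripheral blood mononuclear cells; parallel SRB staining tracked cytotoxicity.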

[16] = molecular target: human CYP1A2, CYP1A2 (gene 1544) (UniProt P05177); assay: NVS_ADME_hCYP1A2: NovaScreen (NVS) CYP450-related Enzyme Activity (ADME) Assay for human CYP1A2 (AID 2283102; active = hit-call score of the fitted dose curve at least 0.9, where 1 is the maximum;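 for AC50: fluorescence from turnover of a fluorogenic substrate by recombinant insect-cell CYP1A2; potency for inhibition since loss of fluorescence marks reduced CYP1A2 activity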)
Procedure, shortened: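 Enzyme activity of insect-cell-expressed human CYP1A2 measured by fluorescence 0.5 h after compound addition, relative to acetonitrile. Compounds first tested in duplicate at 10 uM, actives followed up in concentration series.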

Measured: AC50

human CYP1A2, CYP1A2 (gene 1544), sequence (P05177 whole entry, looked up): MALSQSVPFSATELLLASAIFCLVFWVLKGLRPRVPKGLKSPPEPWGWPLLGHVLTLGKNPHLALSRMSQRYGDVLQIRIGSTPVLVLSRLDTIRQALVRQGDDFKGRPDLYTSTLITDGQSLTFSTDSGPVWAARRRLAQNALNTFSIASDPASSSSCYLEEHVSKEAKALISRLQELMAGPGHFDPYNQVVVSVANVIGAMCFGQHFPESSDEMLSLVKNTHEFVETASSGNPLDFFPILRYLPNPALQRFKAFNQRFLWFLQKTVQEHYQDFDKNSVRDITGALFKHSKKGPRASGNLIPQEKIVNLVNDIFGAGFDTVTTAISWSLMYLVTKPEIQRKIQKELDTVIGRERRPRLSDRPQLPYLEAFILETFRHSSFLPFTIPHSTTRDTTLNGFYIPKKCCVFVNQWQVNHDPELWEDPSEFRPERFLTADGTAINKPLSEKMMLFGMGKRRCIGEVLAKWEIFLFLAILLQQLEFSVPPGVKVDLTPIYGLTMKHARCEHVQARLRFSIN
Tumor necrosis factor (Homo sapiens), sequence (P01375 whole entry, looked up): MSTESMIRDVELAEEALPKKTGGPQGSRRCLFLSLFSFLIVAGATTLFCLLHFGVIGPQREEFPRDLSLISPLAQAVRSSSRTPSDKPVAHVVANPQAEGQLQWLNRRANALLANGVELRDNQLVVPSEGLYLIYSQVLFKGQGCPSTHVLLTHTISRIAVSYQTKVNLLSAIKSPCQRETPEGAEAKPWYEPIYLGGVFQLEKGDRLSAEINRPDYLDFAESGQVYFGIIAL
E-selectin (Homo sapiens), sequence (P16581 whole entry, looked up): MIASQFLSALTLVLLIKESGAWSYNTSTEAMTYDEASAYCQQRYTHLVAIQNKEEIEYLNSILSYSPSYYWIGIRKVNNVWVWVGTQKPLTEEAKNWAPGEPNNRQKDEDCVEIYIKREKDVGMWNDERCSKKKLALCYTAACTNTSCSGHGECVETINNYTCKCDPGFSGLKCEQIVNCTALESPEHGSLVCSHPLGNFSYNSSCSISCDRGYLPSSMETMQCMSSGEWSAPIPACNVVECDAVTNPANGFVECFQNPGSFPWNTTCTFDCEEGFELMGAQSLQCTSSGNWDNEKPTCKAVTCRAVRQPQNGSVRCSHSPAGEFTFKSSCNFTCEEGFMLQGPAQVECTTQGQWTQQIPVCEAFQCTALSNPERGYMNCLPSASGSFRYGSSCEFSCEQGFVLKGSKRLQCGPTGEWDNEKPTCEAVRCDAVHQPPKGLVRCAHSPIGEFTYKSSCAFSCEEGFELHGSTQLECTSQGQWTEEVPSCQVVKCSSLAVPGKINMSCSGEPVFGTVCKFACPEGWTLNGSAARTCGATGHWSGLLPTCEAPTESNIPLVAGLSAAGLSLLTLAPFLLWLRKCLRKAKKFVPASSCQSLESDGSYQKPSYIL
human CYP2B6, CYP2B6 (gene 1555), sequence (P20813 whole entry, looked up): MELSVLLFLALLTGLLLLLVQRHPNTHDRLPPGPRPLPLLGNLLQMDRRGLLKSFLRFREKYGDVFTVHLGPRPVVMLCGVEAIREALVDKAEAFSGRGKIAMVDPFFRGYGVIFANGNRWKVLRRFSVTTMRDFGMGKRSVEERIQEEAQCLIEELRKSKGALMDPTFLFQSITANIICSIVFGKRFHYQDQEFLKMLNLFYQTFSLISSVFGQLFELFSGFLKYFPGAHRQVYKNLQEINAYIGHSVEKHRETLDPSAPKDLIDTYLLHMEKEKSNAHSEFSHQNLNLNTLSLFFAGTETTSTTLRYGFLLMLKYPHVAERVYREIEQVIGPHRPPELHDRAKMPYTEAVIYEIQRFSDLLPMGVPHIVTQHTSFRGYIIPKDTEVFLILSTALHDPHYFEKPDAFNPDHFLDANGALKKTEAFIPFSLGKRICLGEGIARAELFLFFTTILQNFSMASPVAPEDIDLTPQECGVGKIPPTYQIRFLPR
human CYP2A6, CYP2A6 (gene 1548), sequence (P11509 whole entry, looked up): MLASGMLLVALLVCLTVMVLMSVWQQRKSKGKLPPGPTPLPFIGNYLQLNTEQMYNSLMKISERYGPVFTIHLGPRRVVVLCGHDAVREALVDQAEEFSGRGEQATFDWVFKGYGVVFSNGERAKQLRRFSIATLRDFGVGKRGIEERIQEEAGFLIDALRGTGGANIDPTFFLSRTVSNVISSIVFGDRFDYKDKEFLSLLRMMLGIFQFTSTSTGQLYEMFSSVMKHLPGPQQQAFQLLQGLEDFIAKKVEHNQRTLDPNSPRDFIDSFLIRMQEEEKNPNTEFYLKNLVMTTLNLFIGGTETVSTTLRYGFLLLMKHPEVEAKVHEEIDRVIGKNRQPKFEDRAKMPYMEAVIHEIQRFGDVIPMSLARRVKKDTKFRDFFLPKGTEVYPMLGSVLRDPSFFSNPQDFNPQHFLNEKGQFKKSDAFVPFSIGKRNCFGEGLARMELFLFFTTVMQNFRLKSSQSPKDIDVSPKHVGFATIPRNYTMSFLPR

CCCC1COC(Cn2cncn2)(c2ccc(Cl)cc2Cl)O1 (centres undefined)
active: [2] 6.44 µM | [11] 20.7 µM | [14] 2.78 µM
not listed: [15] | [16]
inactive: all other assays above

CC(C)Oc1cc(-n2nc(C(C)(C)C)oc2=O)c(Cl)cc1Cl
active: [1] 30.2 µM | [15] 32.7 µM | [4] 35.7 µM | [5] 31.7 µM | CD38, CD38 (gene 952) 28.7 µM | CD40, CD40 (gene 958) 29.3 µM | [6] 29.9 µM | [7] 30.3 µM | [8] 31.9 µM | [9] 34.4 µM | [10] 31.2 µM | [11] 31.3 µM | [12] 30.5 µM | [16] 6.42 µM
inactive: [2] | [3]

CC1=C(C(=O)Nc2ccccc2)SCCO1
active: [2] 8.8 µM | [16] 6.47 µM
not listed: [13] | [14]
inactive: all other assays above

CCOC(=O)C(Cl)Cc1cc(-n2nc(C)n(C(F)F)c2=O)c(F)cc1Cl (centres undefined)
active: [11] 21.2 µM
not listed: [13] | [14]
inactive: all other assays above

Fc1ccc(Oc2ccnc3cc(Cl)cc(Cl)c23)cc1
active: [1] 29.5 µM | [2] 8.77 µM | [15] 18.7 µM | [3] 32.3 µM | [4] 20 µM | [5] 23.2 µM | CD38, CD38 (gene 952) 25.1 µM | [6] 28.2 µM | [7] 20.5 µM | [8] 30.6 µM | [9] 31.4 µM | [10] 15.9 µM | [11] 22.7 µM | [12] 25.5 µM | [16] 7.42 µM

COc1cnc(OC)n2nc(NS(=O)(=O)c3c(OCC(F)F)cccc3C(F)(F)F)nc12
not listed: [13] | [14] | [16]
inactive: all other assays above

COc1nc(C)nc(NC(=O)NS(=O)(=O)c2ccccc2CCC(F)(F)F)n1
not listed: [13] | [14] | [16]
inactive: all other assays above
